# In PubChem BioAssay AID1745847 (National Center for Advancing Translational Sciences (NCATS), 2022):
# About 670 (32%) of roughly 2,100 compounds were called active. About 50% were inconclusive and are not listed. Some of the results follow. Values without a mark were called inactive. Calls follow the shape of the dose curve; as a rule, active = well fitted inhibition curve with a large enough effect; inconclusive = small, poorly fitted or top-dose-only effect; inactive = no such curve, though single readings can be large or run the other way.
# Test: CMV-Luciferase Counterscreen for Inhibitors of ATXN expression; also: nearly all actives have a fitted effect of over 55% in size
# Conditions: HEK-293 CMV-luciferase reporter, luminescence, 24 h; series mostly up to 57.5 µM; activity change, negative = inhibition: at the top concentration
# % is scaled to controls: 0 for no effect and ±100 for the full control effect; potency is read from the fitted curve at half-maximal effect.
SMILES,"activity change, negative = inhibition",Potency
O=[N+]([O-])c1cc(O)c2ncccc2c1,–,3.16 µM (active)
Cc1cc(N/N=C/c2ccccc2[N+](=O)[O-])nc(-n2nc(C)cc2C)n1,–,7.08 µM (active)
CC(C)CCNC(=O)COc1cccc2c1OC(C)(C)C2,-14.5%,–
C=CCOc1ccc(CNc2ccc3[nH]c(=O)[nH]c3c2)cc1OC,24.3%,–
CCC(C)n1cnc2c(c1=O)c1nc3ccccc3nc1n2-c1ccc2c(c1)OCCO2 (centres undefined),2.65%,–
CC(=O)c1ccc(NC(=O)COC(=O)c2c3c(nc4ccccc24)/C(=C\c2cccs2)CCC3)cc1,–,17.8 µM (active)
O=C(Nc1cccc(C(F)(F)F)c1)N1CCC(c2nc(-c3ccc(F)cc3)no2)CC1,–,11.2 µM (active)
COc1ccc(-c2cc(NC=O)c3ncc(-c4cccc(C(=O)NCCN(C)C)c4)n3c2)cc1,-9.37%,–
CCN(CC)CCNC(=O)c1ccc(NC(=O)c2ccccc2-c2ccc(C(F)(F)F)cc2)cc1,-16.1%,–
O=S(=O)(c1ccc2c(c1)OCCO2)N1CCC(c2nc3ccc(Cl)cc3[nH]2)CC1,–,3.98 µM (active)
COc1ccc(/C=N/NC(=O)c2nc(-c3ccccc3)n(-c3ccccc3)n2)c(O)c1,–,8.91 µM (active)
CC1(C(=O)NCc2ccco2)CCN1C(=O)C1(c2ccccc2)CC1 (centres undefined),-4.65% [at 11.4 µM],–
S=C(NCc1cccnc1)Nc1ccc(Oc2ccc(Cl)cc2)cc1,–,10 µM (active)
COc1ccc(O)c(/C=N/NC(=O)CCC(=O)Nc2cccc(C)c2)c1,–,10 µM (active)
CCOC(=O)c1c(NC(=O)COC(=O)c2ccccc2NC)sc(C(=O)N(C)C)c1C,-21.4% [at 11.4 µM],–
COc1ccc(/C=N/NC(=O)c2cccc([N+](=O)[O-])c2)c2ccccc12,-1.17% [at 11.4 µM],–
CCC(=O)OCCNc1cc(Sc2nc3ccccc3[nH]2)c2nonc2c1[N+](=O)[O-],-17% [at 11.4 µM],–
O=C(COc1nsnc1N1CCOCC1)N/N=C/c1ccccc1O,–,11.2 µM (active)
CCOC(=O)c1sc2nc(CSc3ccccc3)nc(NCCN(C)C)c2c1C,-27.1%,–
CCOC(=O)N(C)c1c(CC)nc2c(OCc3ccccc3C)cccn12,–,20 µM (active)
COc1cc(C)c(C(=O)CC(=O)c2c(C)cc(OC)cc2C)c(C)c1,-13.8% [at 11.4 µM],–
NC(=S)N1OC[C@@H]2COc3ccc4ccccc4c3[C@@H]21,43.5%,–
COc1cc(C#Cc2c(-c3cncn3C)n(C)c3ccc(-c4cnc(N5CCOCC5)nc4)cc23)cc(OC)c1,-19.7% [at 11.4 µM],–

SMILES,"activity change, negative = inhibition",Potency
COc1ccc(CNc2ncnc3c2[nH]c2ccccc23)cc1,–,2.82 µM (active)
CCOc1ccccc1C(=O)Nc1ccc2nc(N3CCN(c4ncccn4)CC3)cc(C)c2c1,–,11.2 µM (active)
Cc1cccc(NC(c2ccc(C)s2)c2ccc3ccc(C)nc3c2O)n1 (centres undefined),21.1%,–
N=c1c2c(n(Cc3ccc(Cl)cc3)c3c1CCC3)CCC2,–,0.708 µM (active)
Cc1nc2ncnn2c(N2CCN(c3cccc(C(F)(F)F)c3)CC2)c1C,–,2.51 µM (active)
CCN(CC)S(=O)(=O)c1cc(NC(=O)C2CCN(c3ncnc4sc(C)c(C)c34)CC2)ccc1Cl,52%,–
O=C(CNC(=O)c1ccc(F)cc1)N/N=C/c1cc(Br)ccc1OC(=O)/C=C/c1ccco1,–,8.91 µM (active)
Oc1c(C(Nc2cccc(C(F)(F)F)c2)c2ccncc2)ccc2cccnc12 (centres undefined),–,3.98 µM (active)
COc1cc(CNCc2ccncc2)cc(Br)c1OCc1ccccc1F,–,2 µM (active)
Cc1cc(Oc2ccc(Cl)cc2)nc(-c2ccccn2)n1,-22.3%,–
Cc1cnc(NC(=O)C2CC(=O)N(c3cccc(Cl)c3)C2)s1 (centres undefined),51.5% [at 11.4 µM],–
CCOC(=O)C1CCN(C(=O)c2c(C)oc3c2C(=O)c2ccccc2C3=O)CC1,–,12.6 µM (active)
COC(=O)c1ccc(N2CCOCC2)c(NC(=O)Nc2cccc(OC)c2)c1,2.86% [at 11.4 µM],–
Fc1ccc2[nH]c3c(N4CCSCC4)ncnc3c2c1,–,3.16 µM (active)
S=C(Nc1ccccc1)Nc1ccc(OCc2ccc(Cl)cc2Cl)cc1,–,3.55 µM (active)
O=C(CNC(=O)c1ccccc1F)N/N=C/c1cc(Br)ccc1OC(=O)/C=C/c1ccco1,–,12.6 µM (active)
Cc1ccc(C(=O)N/C(=C\c2ccc(-c3ccc(Cl)cc3)o2)C(=O)NCCCN(C)C)cc1,-11.4%,–
O=C(OCCN1C(=O)c2cccc3c(N4CCOCC4)ccc(c23)C1=O)c1ccccc1Cl,–,15.8 µM (active)
C/C(=N\NC(=O)C1CCCN(S(=O)(=O)c2ccccc2)C1)c1ccccn1 (centres undefined),–,1.41 µM (active)
Cc1cc(O)c(C(C)C)cc1N=Cc1ccccc1[N+](=O)[O-],-23.9%,–
C=CCc1cccc(/C=N/NC(=O)CNc2ccccc2)c1O,–,2 µM (active)
COc1cccc(CC2(CO)CCCN(Cc3[nH]c4ccc(C)cc4c3C)C2)c1 (centres undefined),-14.8%,–
O=C(Nc1nc(-c2ccccn2)cs1)c1ccc(F)c(S(=O)(=O)N2CCOCC2)c1,–,1.78 µM (active)

SMILES,"activity change, negative = inhibition",Potency
CSCC[C@H](NC(=O)OC(C)(C)C)C(=O)N/N=C/c1cccc2cccnc12,-26.9%,–
Cc1ccc(C)n1-c1ccc(C(=O)N2CCC(C(N)=O)CC2)cc1,4.95% [at 11.4 µM],–
CCCCC(=O)NC(c1ccc(OC)c(OC)c1)c1ccc2cccnc2c1O (centres undefined),–,2.82 µM (active)
CC1CCN(Cc2c(C(=O)N/N=C/c3cc(Cl)ccc3O)nnn2-c2nonc2N)CC1,–,0.562 µM (active)
O=C(CCc1ccccc1)N/N=C/c1cc(Br)ccc1O,–,0.891 µM (active)
N=c1c2c(n(Cc3cccc(Cl)c3)c3c1CCC3)CCCC2,–,3.16 µM (active)
Cc1ccnc(N2C(=O)c3cccc4c([N+](=O)[O-])ccc(c34)C2=O)c1,–,12.6 µM (active)
Cc1ccc(/C=C2\SC(=S)N(CCCC(=O)Nc3ccccc3C(=O)O)C2=O)cc1,–,2 µM (active)
Cc1ccc(-c2cc(C(=O)NCCCN3CCOCC3)no2)cc1,–,8.91 µM (active)
CCOC(=O)N1CCN(c2ncnc3c2[nH]c2ccc(F)cc23)CC1,–,3.55 µM (active)
COc1ccccc1NCC(=O)N/N=C/c1c(O)ccc2ccccc12,–,3.16 µM (active)
Cc1ccc(C(C)C)c(OCc2ccc(C(=O)N/N=C/c3cccc(O)c3O)cc2)c1,–,2.82 µM (active)
CC1(C)Cc2c(ccc3ccccc23)C2=C(C(=O)N3CCCC3)C(=O)C(=O)N21,-5.36%,–
CCc1ccc(N2CC(C(=O)N/N=C/c3cc([N+](=O)[O-])ccc3O)CC2=O)cc1 (centres undefined),–,10 µM (active)
CCN1CCN(C(=S)c2ccc(-c3ccccc3)cc2)CC1,–,2 µM (active)
Cc1csc(NC(=O)COCC(=O)O)c1-c1nc2ccccc2s1,-1.27%,–
Cc1c(Cl)cccc1NC(=O)N1CCCN(c2nc(-c3ccccc3)ns2)CC1,–,10 µM (active)
CNc1ccccc1C(=O)OC(C)C(=O)Nc1ccc(Cl)cn1 (centres undefined),94.6% [at 11.4 µM],–
NC(N)=N/N=C/c1ccc2cccc(OCc3ccccc3)c2n1,–,22.4 µM (active)
CCCCN(C=O)c1c(CC)nc2ccc(C(=O)Nc3cc(-c4ccccc4)ccc3OC)cn12,–,22.4 µM (active)
O=C(CCSc1nc2ccccc2s1)N/N=C/c1c(O)ccc2ccccc12,–,7.94 µM (active)
C=CCc1cccc(/C=N/NC(=O)CCC(=O)Nc2ccc(C)cc2)c1O,–,8.91 µM (active)
CCc1nc2ccc(C(=O)Nc3cccc(NS(C)(=O)=O)c3)cn2c1N(CC)Cc1cccc(Br)c1,–,31.6 µM (active)

SMILES,"activity change, negative = inhibition",Potency
Cc1ccccc1C(=O)N1CCN(c2ccc(NC(=O)c3ccco3)cc2Cl)CC1,–,12.6 µM (active)
CC[n+]1c(/C=C/N(C)c2ccccc2)oc2ccc(F)cc21,–,15.8 µM (active)
CC(C)=C1SC(N2CCN(c3ccc(C)c(Cl)c3)CC2)=NC1=O,103% [at 11.4 µM],–
O=c1cc(N2CCN(c3ccccc3)CC2)[nH]c(=O)n1C1CCCCC1,100%,–
COc1ccc(-c2nc(NC(=O)C3CC(=O)N(c4ccc5c(c4)OCCO5)C3)sc2C)cc1 (centres undefined),–,10 µM (active)
N#Cc1cc2c(=O)n3ccccc3nc2n(-c2ccccc2Cl)c1=O,-3.29%,–
O=C(Nc1ccccc1Cl)N1CCCN(c2nc(-c3ccccc3)ns2)CC1,–,14.1 µM (active)
O=C(Nc1nc(-c2ccc(S(=O)(=O)N3CCOCC3)cc2)cs1)c1ccccc1,–,1.12 µM (active)
Cc1ccc(SC2=C(Sc3ccc(C)cc3)C(=O)c3ccccc3C2=O)cc1,68.6%,–
CN(C)C(=O)c1cccc(-c2cnc3c(NC=O)cc(-c4ccc(F)cc4)cn23)c1,49.3% [at 11.4 µM],–
CCN(CC)CCn1c2ccccc2c2cnc(N)c(C#N)c21,-22.5% [at 11.4 µM],–
COc1ccc(-n2nc(C(=O)NCC(=O)Nc3cccc(Cl)c3)c3ccccc3c2=O)cc1OC,11.4%,–
CC(C)[C@@H]1CC[C@@H](C)C[C@H]1OC(=O)C[n+]1cc(-c2ccc(Cl)cc2)n2c1CCCCC2,–,14.1 µM (active)
Cc1cc(OCc2nc(N)nc(N)c2-c2ccc(Cl)c(Cl)c2)ccc1[N+](=O)[O-],–,0.316 µM (active)
CCn1c2ccccc2c2cc(NC(=O)COC(=O)C3CCC(=O)N3)ccc21 (centres undefined),18.1%,–
CCCCCc1ccc(OCCCC[n+]2cccc(C)c2)c(CCCCC)c1,–,4.47 µM (active)
CCCCN1C(=O)/C(=C2/Sc3ccccc3N2C)S/C1=N\c1ncn[nH]1,5.62%,–
COCCCn1c(-c2ccc(S(=O)(=O)N3CCOCC3)cc2)csc1=Nc1ccccc1,–,3.98 µM (active)
CCCCC(=O)NC(c1ccc(N(C)C)cc1)c1ccc2cccnc2c1O (centres undefined),–,1.78 µM (active)
CC1(C)C(C=C(Cl)Cl)C1C(=O)Nc1ccc([N+](=O)[O-])cc1 (centres undefined),–,20 µM (active)
